Screening data: PubChem BioAssay, National Center for Advancing Translational Sciences (NCATS)
The entries come from a sample that favours hits as a whole.
nsP2pro primary = inhibitors of chikungunya virus nsP2 protease | Q8JUX6 | FRET peptide cleavage, nsP2pro, fluorescence 1 h | Potency, µM (series often up to 24.9 µM), for the others: top-dose activity change, negative = inhibition, actives largely listed as inhibitors | hit rate 1.1% among 31,000 | AID 1964107; calls by dose curve; further: nearly all actives have a fitted effect of over 60% in size
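FRET cleavage of 2.5 uM peptide 2 by 150 nM CHIKV protease domain at pH 8.0 (Tris, Tween 20). Compounds at 7 concentrations (up to 25 uM) preincubated 15 min. Fluorescence read after 1 h at room temperature.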
* marks the source's active call; other numbers are inactive results; i = inactive; [ ] = dose if it differs, or a comment. On the % scale 0 is the no-effect control and ±100 the full control effect; potency means the concentration at half of the fitted maximal effect.

SMILES | nsP2pro primary
O=C(NCC1CC1)c1nc2c(o1)CCN(CCCc1ccccc1)CC2 | 10µM*
N#Cc1ccc(-c2ccc(CNc3ccc(N4CCN5CCCCC5C4)cc3)o2)cc1 (stereo not given) | -21%
CCCCOc1ccc(C(=O)Nc2ccc3c(c2)CCCN3C(=O)c2cccs2)cc1 | -17%
O=C(NCc1nnc2n1C(C(=O)N1CCCC1)CC2)Nc1cccnc1 (stereo not given) | -20%
COC(=O)CC[C@@H]1N=C(c2ccccn2)c2cc(Br)ccc2-n2c(C)cnc21 | -1%
C=CC(=O)Nc1ccc(CN2C(=O)N(c3cc(OC)cc(OC)c3)Cc3cnc(Nc4ccc(N5CCN(C)CC5)cc4)nc32)cc1 | 45%
O=C1NS(=O)(=O)c2cc(Br)ccc21 | -2%
CC(O)CC(=O)O (stereo not given) | 16µM*
CCO/N=C(\C(=O)N[C@@H]1C(=O)N2C(C(=O)O)=C(Sc3nc(-c4cc[n+](C)cc4)cs3)CS[C@H]12)c1nsc(NP(=O)(O)O)n1 | 11µM*
C=CC(C)(O)C1CC2C3(C)CCCC(C)(C)C3C(O)C(O)C2(C)O1 (stereo not given) | 2%
COc1ccc(-c2cc(C(=O)N3CCOC(c4ccc(F)cc4)C3)[nH]n2)cc1 (stereo not given) | i
Cc1cc(-c2ccc(N=Nc3ccc4c(S(=O)(=O)O)cc(S(=O)(=O)O)c(N)c4c3O)c(C)c2)ccc1N=Nc1ccc2c(S(=O)(=O)O)cc(S(=O)(=O)O)c(N)c2c1O | 12µM*
Cn1nnnc1SCCNCc1ccccc1OCc1ccccc1F | -23%
CCCNC(=O)[C@H]1O[C@@H]1C(=O)N[C@H](C(=O)N1CCC[C@@H]1C(=O)O)[C@@H](C)CC | -18%
CCc1cc(C(=O)N2CCC3(CCC(=O)N(CCc4cnc[nH]4)C3)CC2)cs1 | i
Cn1nc(C2CC2)cc1NC(=O)C(C)(C)C | -6%[39.2 µM]
CCn1ncnc1C(C)NC(=O)Cn1nc(-c2ccccc2)n(CC)c1=O (stereo not given) | -13%
COc1ccc(Cl)cc1C(=O)Nc1ccc(-c2nnc3n2CCCCC3)cc1 | -2%
CC[C@H]1CN2CC[C@H]1C[C@@H]2CNCc1ccc(-c2ccccc2)cc1 | i
O=C(NC1CCCc2c1cnn2-c1ccc(F)cc1F)c1ccc(C(=O)c2ccccc2)cc1 (stereo not given) | -3%
COc1cccc(-c2cc(C(=O)NCc3c(C)cc(C)[nH]c3=O)c3c(c2)N(C(C)C)CCO3)c1OC | 4%
O=C1C(Cc2ccc(O)cc2)N2C(=O)CCN(C(=O)NCc3ccccc3)C2CN1Cc1cccc2ccccc12 (stereo not given) | 0%
O=C(C1CC1)N1C[C@@H]2OCC(=O)N(CC3CC3)[C@@H]2C1 | -3%[39.2 µM]
Cc1ccccc1CN1CCc2nc(N3CCN(c4ncccn4)CC3)ncc2C1 | 52%
O=[N+]([O-])c1ccc(Oc2ccc3c(c2)CCC(c2ccccc2)O3)nc1 (stereo not given) | 17%
SMILES | nsP2pro primary
COc1ccc(-c2cc3onc(-c4ccncc4)c3c(=O)n2C)cc1 | -6%
CN[C@@H](C)C(=O)N[C@H](C(=O)N1CCC[C@H]1c1nc(C(=O)c2ccc(F)cc2)cs1)C1CCCCC1 | 3%
O=C(c1ccc(F)cc1)N1C[C@@H]2C[C@H](C1)c1ccc(NS(=O)(=O)Cc3ccccc3)c(=O)n1C2 | 13µM*
COc1ccc(C(=O)Nc2ccc(S(=O)(=O)N(Cc3ccccc3)c3ccccc3)cc2)cc1 | -7%
COc1ccc(C(=O)N2CCOCCNC(=O)CC2)c(OC)c1 | -2%
O=C1CCC(c2ccccc2)(C2CCN(Cc3ccc(I)cc3)CC2)C(=O)N1 (stereo not given) | -8%
CC(=C(CCOC(=O)C(C)C)SSC(CCOC(=O)C(C)C)=C(C)N(C=O)Cc1cnc(C)nc1N)N(C=O)Cc1cnc(C)nc1N | 11µM*
CCN1CCN(c2ncc3c(n2)CCN(Cc2ccc(C)s2)C3)CC1 | 21%
CCCN1Cc2ccccc2NC(=O)C12CCNC2 (stereo not given) | 13µM*
COc1ccc(C2(CNC(=O)c3ccc(NC(=O)c4ccco4)cc3)CCOCC2)cc1 | -5%
C=CC(=O)Nc1cc(Nc2nccc(-c3cn(C)c4ccccc34)n2)c(OC)cc1N(C)CCN(C)C | -29%
CCC(C)NC(=O)CN1CN(c2ccccc2)C2(CCN(C(=O)Nc3ccccc3C)CC2)C1=O (stereo not given) | i
COCC1CCCN(C(=O)c2cc(Cn3c(C)nc4ccccc43)[nH]n2)C1 (stereo not given) | 2%
CCCS(=O)(=O)Nc1ccc(=O)n2c1[C@@H]1C[C@@H](CN(C(=O)c3ccc(F)cc3)C1)C2 | -1%[39.2 µM]
CC(C)(C)OC(=O)N1CCN(c2cccc(NCc3ccc(-c4ccc(C#N)cc4)o3)c2)CC1 | -25%
CCC1C(=O)NCCN1Cc1cn(-c2cccc(F)c2)nc1-c1ccc(C)o1 (stereo not given) | 11µM*
CCC[C@@H](NC(=O)N1C(=O)C(CC)(CC)[C@@H]1Oc1ccc(C(=O)N2CCN(C)CC2)cc1)c1ccc2c(c1)OCO2 | 27%
CC(C)(C)C(=O)CN1C(=O)[C@H](NC(=O)Nc2cccc(C(=O)O)c2)CN(C2CCCCC2)c2ccccc21 | -11%
C=C1C(=O)O[C@@H]2[C@H]3O[C@]3(C)CC/C=C(\C)CC[C@@H]12 | -5%
COc1ccc(-c2cc(=S)ss2)cc1 | 11µM*
O=C(Nc1ccc(N2CCC(N3CCCCC3)CC2)c(C(=O)O)c1)c1ccc(Br)cc1 | 34%
CC(C)=CCN1Cc2ccccc2NC(=O)C12CCNC2 (stereo not given) | 10µM*
O=C1Nc2ccccc2CN(CC2CCCC2)C12CCNC2 (stereo not given) | 13µM*
CC1=CC(=O)[C@@]2(C(C)C)C[C@@H]12 | 31%
Fc1ccc(-c2ccc(Nc3nc(-c4ccncc4)nc4ccccc34)cc2F)c(F)c1 | i
SMILES | nsP2pro primary
O=C(Nc1ccc2c(N3CCOCC3)ncnc2c1)c1cccc(Cl)c1 | i
Cc1ccc(CNS(=O)(=O)c2ccc3[nH]c4c(c3c2)CCCC4)cc1 | -16%
CCSc1ncc(Cl)c(C(=O)Nc2ccc(S(=O)(=O)N(C)c3ccccc3)cc2)n1 | -12%
COc1ccc(C(=O)NCC(c2cccnc2)N2CCN(c3ccccc3)CC2)cc1 (stereo not given) | -10%
O=C(O)Cn1nnc(-c2ccc(CN(CCCCOc3ccc(CN4CCCC4)cc3)CCc3ccccc3)cc2)n1 | 12%
Cn1c(CN2CCCCC2)nc2cc(NC(=O)c3ccc(Cl)cc3)ccc21 | 32%
CN1CCN(c2ccc(NC(=O)CN(C)Cc3c(O)ccc4ccccc34)cc2)CC1 | 13µM*
CC1COC2=C1C(=O)C(=O)c1c2ccc2c1CCCC2(C)C (stereo not given) | 11µM*
COc1ccc(O[C@@H]2O[C@H](CO)[C@H](O)[C@H](O)[C@H]2O)cc1 | 5%
CCOCC(=O)Nc1nn(-c2ccc(F)cc2)c2cccc(N3CCOC3=O)c12 | -2%
CN1CCN(C2=Nc3ccccc3Cc3ccccc32)CC1 | -1%
COc1ccc(S(=O)(=O)Nc2cnccc2C(=O)Nc2nc(-c3ccccc3)cs2)cc1 | 0%
O=C(Nc1ccc(F)cc1)N[C@H]1[C@H](O)[C@@H](N2CCCC2)[C@@H]2OC[C@H]1O2 | -6%[39.2 µM]
CC(=O)OC[C@H]1O[C@@H](n2cnc(N)nc2=O)[C@H](OC(C)=O)[C@@H]1OC(C)=O | 3%
